Results filed as inconclusive are left out. Calls of active or inactive are those of the source. Calls follow the shape of the full dose curve.
Assay: Primary qHTS for inhibitors of SARS-S pseudo-typed particle cell entry (AID 1479145); also: nearly all actives have a fitted effect of over 45% in size
Details: SARS-S pseudotyped particle cell entry, luciferase reporter; series mostly up to 57.1 µM; activity change, negative = inhibition: at the top concentration
With `CCCc1nc(C(C)(C)O)c(C(=O)OCc2oc(=O)oc2C)n1Cc1ccc(-c2ccccc2-c2nn[nH]n2)cc1` the “activity change, negative = inhibition” value was 4.75% (inactive). With `N[C@@H](CCC(=O)N[C@@H](CS)C(=O)NCC(=O)O)C(=O)O` the “activity change, negative = inhibition” value was -7.11% [at 26.4 µM] (inactive). In the case of `CCCCCCCCCCCCCCCCCC(=O)OCC(O)CO` (stereo not drawn), the “outcome” value is reported as “inactive”. For `O=C(COCCOCCOCC(=O)Nc1c(I)cc(I)c(C(=O)O)c1I)Nc1c(I)cc(I)c(C(=O)O)c1I`, the “activity change, negative = inhibition” value was -1.3% (inactive). For `O=C(O)c1cc(=O)c2c(OCC(O)COc3cccc4oc(C(=O)O)cc(=O)c34)cccc2o1`, the “activity change, negative = inhibition” value was -0.807% (inactive). For `CCCCCCCCCCCCCCCC(=O)OCCC1CCN(CCCN2c3ccccc3Sc3ccc(S(=O)(=O)N(C)C)cc32)CC1`, the “activity change, negative = inhibition” value was -7.44% (inactive). For `CN1C[C@H](C(=O)N[C@]2(C)O[C@@]3(O)[C@@H]4CCCN4C(=O)[C@H](Cc4ccccc4)N3C2=O)C=C2c3cccc4[nH]cc(c34)C[C@H]21`, the “outcome” value was “inactive”. In the case of `CN1[C@@H]2CC(OC(=O)[C@H](CO)c3ccccc3)C[C@H]1[C@@H]1O[C@@H]12` (stereo partly drawn), the “outcome” value is reported as “inactive”. With `CO[C@@]1(NC(=O)C2SC(=C(C(N)=O)C(=O)O)S2)C(=O)N2C(C(=O)O)=C(CSc3nnnn3C)CS[C@@H]21` (stereo partly drawn) the “activity change, negative = inhibition” value was -31.2% (inactive). In the case of `O=C(O)c1cc(N=Nc2ccc(O)c(C(=O)O)c2)ccc1O`, the “activity change, negative = inhibition” value is reported as -32.9% (inactive). For `Cc1cccc(C)c1OCC(=O)N[C@@H](Cc1ccccc1)[C@@H](O)C[C@H](Cc1ccccc1)NC(=O)[C@H](C(C)C)N1CCCNC1=O`, the “outcome” value was “inactive”. In the case of `CCC(=O)c1c(O)cc(O)cc1O`, the “activity change, negative = inhibition” value is reported as -10.8% (inactive). For `CC(=O)OCC(=O)[C@@]1(O)[C@H](C)C[C@H]2[C@@H]3CCC4=CC(=O)C=C[C@]4(C)[C@@]3(F)[C@@H](O)C[C@@]21C`, the “outcome” value was “inactive”.

— PubChem BioAssay (NCATS)
% is scaled to controls: 0 for no effect and ±100 for the full control effect.
